# From PubChem BioAssay AID612 (The Scripps Research Institute Molecular Screening Center, 2007)
# In all, about 62,000 compounds went through this assay and about 420 (0.68%) were called active.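 The calls were made as follows: active = inhibition above the mean of all tested compounds plus 3 SD (cut at about 43% in these data); inactive = the rest.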 The entries come from a sample that favours actives as a whole.
# Molecular target: 5-hydroxytryptamine receptor 1A (Homo sapiens) (UniProt P08908)
# Assay: blockade of serotonin HTR1A receptor – cell-based, CHO, Ga15 NFAT-bla reporter, primary screen (AID 612);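 also: receptor stimulated by 5-CT agonist at 100 nM near EC80; beta-lactamase reporter measured by ratiometric fluorescence of a cleavable substrate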
# Settings: CHO 5-HT1a Ga15 NFAT-bla reporter, antagonist mode; at 10 µM; hits give high values
# Sequence of 5-hydroxytryptamine receptor 1A (Homo sapiens) (P08908 whole entry, looked up): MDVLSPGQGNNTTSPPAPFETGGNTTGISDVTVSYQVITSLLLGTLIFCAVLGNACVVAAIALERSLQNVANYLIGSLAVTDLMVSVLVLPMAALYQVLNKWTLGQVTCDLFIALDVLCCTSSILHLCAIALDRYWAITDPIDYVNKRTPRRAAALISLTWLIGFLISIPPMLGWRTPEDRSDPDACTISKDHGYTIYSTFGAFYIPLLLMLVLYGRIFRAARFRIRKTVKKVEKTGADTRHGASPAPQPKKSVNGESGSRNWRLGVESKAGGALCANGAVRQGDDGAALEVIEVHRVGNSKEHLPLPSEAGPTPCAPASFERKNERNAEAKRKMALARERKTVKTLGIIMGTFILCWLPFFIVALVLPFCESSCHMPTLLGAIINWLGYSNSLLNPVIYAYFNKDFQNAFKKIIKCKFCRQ
row,Compound,inhibition
1,O=C(CSCc1cccs1)N1CCCC1,-5.9% (inactive)
2,O=C(Nc1ccc(-c2nnc(-c3ccccc3)o2)cc1)c1ccc(Br)o1,-16.4% (inactive)
3,CCN(Cc1ccccc1)C(=O)CSc1nc(C)cc2c1C(=O)OC2,-9% (inactive)
4,COc1cc(OC)c(NC(=O)c2ccc(Br)o2)cc1Cl,5.1% (inactive)
5,CCSC1(SCC)N=C(N)C2(C#N)C(c3ccccc3)NC(C)=CC12C#N (stereo not given),1.4% (inactive)
6,CCOC(=O)CSc1nc2c(c(=O)n(C)c(=O)n2C)n1Cc1ccccc1F,-3.1% (inactive)
7,CC12CN(Cc3ccccc3)CC(C)(CN(Cc3ccccc3)C1)C2=NO,50.1% (active)
8,Cn1nc(-c2ccc(N3CCOCC3)c(NC(=O)c3ccccc3)c2)c2ccccc2c1=O,26.6% (inactive)
9,Cc1ccc(CNC(=O)CCCNC(=O)c2ccc(Cl)cc2)n1C,-4.8% (inactive)
10,CC(C)Cc1cc(C(=O)Nc2cc(Br)ccc2O)no1,17.4% (inactive)
11,COc1ccc2[nH]c3c(=O)n(Cc4ccco4)cnc3c2c1,6% (inactive)
12,CCOC(=O)c1ccc(N2C(=O)CC(N3CC(C)OC(C)C3)C2=O)cc1 (stereo not given),14% (inactive)
13,Cc1ccc(-n2c(Cc3cccs3)nnc2SCC(=O)OC(C)C)cc1,8.6% (inactive)
14,O=C(CSc1nnc(-c2cnccn2)n1Cc1ccco1)c1ccc(Cl)c(Cl)c1,9.1% (inactive)
15,CCOC(=O)c1ccc(NC(=O)CSc2ncccn2)cc1,-16.8% (inactive)
16,Cc1ccc(Oc2ccc(N)cc2)cc1,11.4% (inactive)
17,C=CCNc1nnc(C)c2ccccc12,0.9% (inactive)
18,c1csc(-c2cn3c(n2)SCC3)c1,5.5% (inactive)
19,Cc1ccc(S(=O)(=O)N2CCOCC2)cc1C(=O)NCc1ccc(F)cc1,3.3% (inactive)
20,O=C(CSc1nnc(Cn2cnc3ccccc32)o1)c1ccccc1,-8.1% (inactive)
